Giardia kill = Small Molecules that selectively kill Giardia lamblia: qHTS | Giardia lamblia trophozoite viability | activity change, % at 7.66 µM, hits read low | hit rate 0.15% among 340,000 | AID 540267, 2011; in the data active = activity change below about -80%; inconclusive = between about -30% and that limit;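 note: parasites exposed to compound for two days anaerobically before the ATP read; % is set by controls: 0 for no effect and ±100 for the full control effect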
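Anaerobic 48 hrs incubation at 37 deg C of 100 trophozoites/well with test compounds; ATPLite 1-Step luminescence, 15-30 min RT, reports cellular ATP as viability.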
VP16 counter = VP16 counterscreen qHTS for inhibitors of ROR gamma transcriptional activity; AID 2546, 2010; Potency, µM (titrated, usually from 53.6 µM), for inactives: at the highest dose activity, negative = inhibition, most hits filed as inhibitors; hit rate 3.5% among 310,000; Drosophila S2 Gal4-VP16 UAS-luciferase, luminescence, 20 h;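 note: Gal4-VP16 expression switched on by copper sulfate through the metallothionein promoter; potency is the fitted concentration of half-maximal effect; % is set by controls: 0 for no effect and ±100 for the full control effect; nearly all actives have a fitted effect of over 50% in size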
RORgamma inh = qHTS for inhibitors of ROR gamma transcriptional activity. Nuclear receptor ROR-gamma (Mus musculus), P51450. Drosophila S2 Gal4-RORgamma UAS-luciferase reporter, 20 h. Potency, µM (titrated, usually from 53.6 µM), for inactives: at the highest dose activity change, negative = inhibition, actives largely listed as inhibitors. hit rate 5.4% among 310,000. AID 2551, 2010; note: potency is the fitted concentration of half-maximal effect; % is set by controls: 0 for no effect and ±100 for the full control effect; nearly all actives have a fitted effect of over 60% in size
Target sequence (P51450 whole entry, looked up, the tested form may be a part): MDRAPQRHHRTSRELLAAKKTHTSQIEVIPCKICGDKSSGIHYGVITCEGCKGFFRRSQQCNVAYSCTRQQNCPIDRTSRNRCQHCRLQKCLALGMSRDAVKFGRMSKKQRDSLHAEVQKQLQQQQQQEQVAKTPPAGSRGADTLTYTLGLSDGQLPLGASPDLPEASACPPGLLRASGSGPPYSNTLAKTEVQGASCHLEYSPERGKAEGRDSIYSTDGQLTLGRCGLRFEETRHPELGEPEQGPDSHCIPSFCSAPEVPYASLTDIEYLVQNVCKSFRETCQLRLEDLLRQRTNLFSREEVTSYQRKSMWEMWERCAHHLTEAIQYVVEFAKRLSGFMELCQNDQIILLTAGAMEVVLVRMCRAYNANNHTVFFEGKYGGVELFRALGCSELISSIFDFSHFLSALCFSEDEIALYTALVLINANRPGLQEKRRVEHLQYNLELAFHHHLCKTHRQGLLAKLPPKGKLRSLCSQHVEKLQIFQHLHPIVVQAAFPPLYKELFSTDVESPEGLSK
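ROR gamma transcriptional activity was tracked as Gal4-UAS luciferase output in stably transfected Drosophila Schneider cells, with compound added 1 hr before 700 uM copper sulfate induction and a 20 hr ambient-temperature incubation.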
BRCA1 expr act = qHTS Assay to Identify Small Molecule Activators of BRCA1 Expression | Potency, µM (titrated, usually from 46.1 µM), for the others: top-dose activation, hits mostly activators | MCF7-BRCA1-FFLuc reporter, luminescence, 48 h; response scale: scaled: vehicle 0%, 10 µM genistein 100% | hit rate 1.1% among 380,000; note: potency is the fitted concentration of half-maximal effect; nearly all actives have a fitted effect of over 80% in size
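MCF7-BRCA1-FFLuc cells, 2000/well in phenol-red-free MEM, attached 2 h then treated 48 h at 37 C. Luciferase luminescence read 15 min after reagent; normalized to genistein maximum activation (10microM) and DMSO, concentration-response fitted.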
ELG1 DNA repair = qHTS screen for small molecules that inhibit ELG1-dependent DNA repair in human embryonic kidney (HEK293T) cells expressing luciferase-tagged ELG1. AID 504467, 2011. hit rate 2.3% among 330,000. HEK293T ELG1-luciferase reporter, luminescence, 16 h; DNA damage induced by 5-fluorouridine. Potency, µM (series often up to 46.1 µM), inactives show at the highest dose activity change, negative = inhibition, actives largely listed as inhibitors; note: potency is the fitted concentration of half-maximal effect; % is set by controls: 0 for no effect and ±100 for the full control effect; nearly all actives have a fitted effect of over 55% in size
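HEK293T cells expressing luciferase-tagged ELG1 (2,000/well) received 5-Fluorouridine plus compound or DMSO for 16 hr at 37 °C. Luciferase was read by ONE-Glo luminescence after 30 min at room temperature.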
p53 reactivation = qHTS assay for re-activators of p53 using a Luc reporter; H1299 p53-A138V BP100-luciferase reporter, luminescence, 24 h; Potency, µM (top dose mostly 92.2 µM), without a hit: at the highest dose activity change, positive = activation, hits mostly activators; hit rate 0.063% among 320,000; note: potency is the fitted concentration of half-maximal effect; % of control where 0% means no effect; nearly all actives have a fitted effect of over 45% in size
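H1299 (p53-null), stable ts p53-A138V + BP100-Luc; 1000 cells/well, Opti-MEM/10% FBS; cpd 4 pt, 1:5; 24 h, 37 deg C, 5% CO2; detection reagent 10 min RT; luminescence.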
Active calls of the source: *; ? = inconclusive; . = no result given; [ ] = dose if it differs, or a comment. Shown are actives, neighbours in structure and some others; about 7.6% of the full set was active somewhere. Unless noted, calls come from the whole dose curve; as a rule, active = well fitted curve in the direction sought with a large enough effect; inconclusive = small, poorly fitted or top-dose-only effect, or another doubt; inactive = no such curve, though single readings can be large; an effect the other way counts as inactive or inconclusive.

SMILES | Giardia kill | VP16 counter | RORgamma inh | BRCA1 expr act | ELG1 DNA repair | p53 reactivation
CC(C)CCOc1ccc(/C=N/N2C(=O)CSC2=S)cc1 | 10.3 | ? | 4.47µM* | -11.1% | -11.7% | 8.7%
CCn1c(/N=C/c2ccc(OC)cc2O)nc2ccccc21 | 8.4 | ? | 20µM* | 0.0% | 2.2% | .
COc1cc(OC)cc(C(=O)NC(=S)N2CCCCCC2)c1 | 2.8 | 1.12µM* | 0.501µM* | -31.5% | 5.4% | -3.2%
O=C(O)c1ccccc1Nc1ccc(OC(F)F)cc1 | -3.0 | ? | ? | ? | ? | 8.0%
CCc1nc2ccc(C(=O)NCCCN3CCCC3=O)cn2c1N(C=O)CC | . | . | . | 15.8% | . | .
O=S(=O)(Nc1cccc(-c2ccc(N3CCCCCC3)nn2)c1)c1ccccc1Cl | ? | 10.2% | ? | 74.5% | 22.6% | 10.0%
Cc1nc([N+](=O)[O-])c(Br)n1CC(=O)c1ccc2ccccc2c1 | -3.0 | ? | 14.1µM* | -101.4% | ? | -9.9%
COCCN(CCOC)S(=O)(=O)c1ccc(C(=O)Nc2nnc(COC)o2)cc1 | 19.7 | -6.8% | ? | 12.1% | 10.6% | -1.6%
O=[N+]([O-])c1cccc(-c2csc(CS(=O)(=O)Cc3ccco3)n2)c1 | -10.5 | ? | 27.6% | -3.6% | -2.9% | 0.6%
CC(=O)Nc1ccc(C(=O)N/N=C/c2cc(Br)cc(Br)c2O)cc1 | -13.2 | -25.1% | 5.01µM* | -90.0% | ? | 1.6%
COc1cc([N+](=O)[O-])cc(/C=N/NC(=O)c2cc(-c3ccccc3)nc3ccccc23)c1O | 2.7 | 4.47µM* | 2µM* | -59.1% | ? | 8.2%
O=C(O)c1cccc([N+](=O)[O-])c1C(=O)Nc1nc2ccccc2s1 | 3.3 | -4.3% | 0.6% | 0.3% | 23.1% | ?
CCOCCn1c(SCc2cccc(C)c2)nc2c1c(=O)[nH]c(=O)n2C | 5.7 | -3.9% | -3.0% | -3.0% | 4.3% | -2.7%
Cc1ccc(OCC(=O)Nc2nnc(C3CCCO3)s2)c(Br)c1 (configuration not stated) | -23.3 | -9.2% | 15.4% | -15.0% | ? | 20.7%
Cn1cccc1C(=O)NCCc1ccccc1 | -10.8 | 12.6µM* | 10µM* | 2.1% | ? | ?
CC(C)NC(=S)N/N=C/c1ccc2c(c1)OCCO2 | -0.8 | ? | 2.24µM* | 96.9% | ? | 17.0%
CSc1ccccc1OCc1cc(C(=O)N2CCN(c3ccccc3)CC2C)no1 (configuration not stated) | -7.1 | -5.5% | 36.4% | 12.6µM* | ? | 22.1%
COc1ccc(NC(=O)C(Cc2ccccc2)NS(=O)(=O)c2ccc3c(c2)CCC(=O)N3)c(OC)c1 (configuration not stated) | . | . | . | 0.0% | . | .
Cc1nc2ccc(NC(=O)c3cncc(Br)c3)cc2s1 | 19.6 | 23.3% | ? | ? | 23.1µM* | 4.9%
O=C(CSc1cn(Cc2ccccc2)c2ccccc12)N1CCOCC1 | 12.6 | ? | 35.5% | 7.94µM* | ? | 25.7%
COc1cc(OC)c(OC)cc1CNC(=O)c1ccc(COc2ccccc2)cc1 | 5.0 | 10.2% | ? | -14.8% | 10.3µM* | 14.8%
COc1cccc(/C=N/NC(=O)c2ccc([N+](=O)[O-])cc2Cl)c1O | -15.6 | 0.631µM* | 0.355µM* | -79.1% | 10.8% | ?
C=C(C)C(=O)OC1(C(F)(F)F)Oc2cc(C)ccc2NC1=O (configuration not stated) | 5.3 | ? | 14.1µM* | -57.7% | ? | -64.7%
O=C(CN1C(=O)S/C(=C\c2ccccc2)C1=O)Nc1cc([N+](=O)[O-])ccc1O | 12.0 | 5.9% | ? | 9.5% | -2.8% | -11.6%
O=C(NN=Cc1ccccc1O)C1CC1 | 5.6 | . | . | -2.0% | . | .
SMILES | Giardia kill | VP16 counter | RORgamma inh | BRCA1 expr act | ELG1 DNA repair | p53 reactivation
COc1ccccc1C(=O)N/C(=C\c1cn(S(=O)(=O)N(C)C)c2ccccc12)C(=O)NCCCN1CCOCC1 | 33.5 | ? | ? | -11.6% | 1.9% | 5.3%
COc1ccc2nc3ccccc3nc2c1 | 7.7 | -20.5% | 3.6% | 12.6µM* | ? | 12.2%
Cc1ccc2oc3c(c(=O)c2c1)C(c1cccc(Cl)c1)N(CCCN1CCOCC1)C3=O (configuration not stated) | -10.8 | 2.9% | 5.7% | -63.6% | 10.3µM* | -17.4%
C=CCn1c(Oc2cc(C)ccc2C)nc2c1c(=O)n(C)c(=O)n2C | 7.7 | 5.2% | -3.6% | -0.3% | ? | -5.3%
Cc1cc(-c2c(C)[nH]n(-c3ccccc3)c2=O)n[nH]1 | 8.0 | 1µM* | 0.398µM* | -1.7% | ? | 4.8%
O=C(Nc1ccc2c(c1)OCO2)c1cc(C2CC2)on1 | 4.2 | -8.1% | ? | 4.47µM* | ? | 9.3%
O=c1c2cc(Br)ccc2nc2n1CCCCC2 | 10.2 | -0.7% | 24.6% | 74.8% | ? | 5.2%
O=[N+]([O-])c1ccc(O)c2ncccc12 | -11.5 | 0.562µM* | 0.282µM* | -76.1% | ? | 16.7%
COc1cc(NC(=O)CN2CCN(Cc3ccc4c(c3)OCO4)CC2)cc(OC)c1 | -0.9 | -0.5% | -0.5% | -18.2% | 23.1µM* | -0.3%
COc1ccc(OCc2nc3ccc(S(=O)(=O)Nc4ccccc4Cl)cc3[nH]2)cc1 | 6.6 | -10.5% | ? | -21.9% | -20.7% | -13.0%
CC1CC(C)CN(C(=O)c2cc3ccccc3o2)C1 (configuration not stated) | -28.7 | . | . | -10.5% | ? | ?
C=C(C)COc1ccc(-c2nc(N)ncc2-c2ccc(Br)cc2)c(O)c1 | 19.5 | -7.1% | 10.0% | -80.8% | 5.5% | -18.1%
C/C(=C\c1ccc(Cl)cc1)C(=O)c1c(C)cc(C)[nH]c1=O | -8.5 | -10.5% | -28.3% | -15.6% | ? | .
CC1CCCCN1C(=O)COC(=O)c1cc(Cl)c2c(c1)OCO2 (configuration not stated) | 3.1 | . | . | 11.2µM* | ? | 17.8%
CCCCOc1ccc(-c2cc3c(=O)n(CC(=O)Nc4ccc(Cl)cc4Cl)ccn3n2)cc1 | . | . | . | 5.6% | . | .
Nc1c(N2CCN(c3ccccc3)CC2)c2ccccc2oc1=O | -5.4 | -9.2% | 9.4% | 0.2% | 18.4µM* | -4.2%
CCCc1noc(-c2ccc(-c3ccccc3)cc2)n1 | 21.3 | -12.5% | -28.3% | 8.91µM* | ? | ?
O=C(O)CN1C(=O)C(=O)N(Cc2ccccc2F)C1=O | 6.5 | -7.5% | -1.0% | -0.9% | -0.8% | -2.4%
Cc1ccc(/C=N/NC(=S)NCCc2ccccc2)s1 | 0.0 | 2.24µM* | 0.224µM* | 0.1% | 12.4% | -1.1%
